Data: PubChem BioAssay (NCI)
Compounds without any hit were thinned out: in the full panel of roughly 83,000, 20% have a hit.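 Activity criterion: percent growth below 10, measured after cells in 96-well plates were exposed to a single compound concentration for 48 hours.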 Active and inactive are the calls of the source.

How the values were obtained:
Assay in all cases: NCI-60 one-dose screen, 48 h (100 = growth as untreated, 0 = no growth, -100 = all killed)
[1] = test system: DU-145 prostate; settings: 10 µM unless noted
[2] = test system: K-562 leukemia; settings: 10 µM unless noted
[3] = test system: MALME-3M melanoma; settings: 10 µM unless noted
[4] = test system: MDA-MB-231 breast; settings: 10 µM unless noted
[5] = test system: RXF 393 renal; settings: 10 µM unless noted
[6] = test system: SF-268 CNS; settings: 10 µM unless noted
[7] = test system: SF-295 CNS; settings: 10 µM unless noted
[8] = test system: SF-539 CNS; settings: 10 µM unless noted
[9] = test system: UACC-257 melanoma; settings: 10 µM unless noted
[10] = test system: M14 melanoma; settings: 10 µM unless noted
[11] = test system: HCT-15 colon; settings: 10 µM unless noted
[12] = test system: HT29 colon; settings: 10 µM unless noted
[13] = test system: SNB-75 CNS; settings: 10 µM unless noted
[14] = test system: SNB-19 CNS; settings: 10 µM unless noted
[15] = test system: U251 CNS; settings: 10 µM unless noted
[16] = test system: PC-3 prostate; settings: 10 µM unless noted
[17] = test system: SK-MEL-5 melanoma; settings: 10 µM unless noted
[18] = test system: UACC-62 melanoma; settings: 10 µM unless noted
[19] = test system: LOX IMVI melanoma; settings: 10 µM
[20] = test system: SK-MEL-28 melanoma; settings: 10 µM unless noted

Measured: growth

CCC(/C=C\C(C)=O)CC
inactive: [1] 111% | [2] 113% | [3] 98.4% | [4] 103% | [5] 97.8% | [6] 106% | [7] 104% | [8] 100% | [9] 94.8% | [10] 104% | [11] 101% | [12] 107% | [13] 99% | [14] 99.5% | [15] 96.6% | [16] 91.3% | [17] 102% | [18] 106% | [19] 97.4% | [20] 101%

O=C(Nc1ccccc1)c1ccco1
inactive: [1] 112% | [2] 93.7% | [3] 92.9% | [4] 112% | [5] 123% | [6] 117% | [7] 103% | [8] 102% | [9] 107% | [10] 97% | [11] 105% | [12] 100% | [13] 87% | [14] 107% | [15] 96.1% | [16] 100% | [17] 104% | [18] 104% | [19] 97.6% | [20] 105%

Nc1ccc2c(c1)Cc1cc(N)c(N)cc1-2
inactive: [1] 108% | [2] 97.3% | [3] 95.8% | [4] 84% | [5] 97.3% | [6] 104% | [7] 106% | [8] 109% | [9] 81% | [10] 102% | [11] 108% | [12] 95.9% | [13] 96% | [14] 95.6% | [15] 86% | [16] 96.3% | [17] 93.4% | [18] 94% | [19] 97% | [20] 107%

CC(=O)NC(CCC(=O)c1ccccc1)C(=O)O (stereo not given)
inactive: [1] 107% | [2] 108% | [3] 96.6% | [4] 107% | [5] 105% | [6] 101% | [7] 101% | [8] 91.2% | [9] 76.7% | [10] 90.9% | [11] 104% | [12] 93.6% | [13] 90% | [14] 101% | [15] 87.6% | [16] 80.2% | [17] 97% | [18] 97.4% | [19] 100% | [20] 105%

CC(C)N(CCCC#N)C(C)C
inactive: [1] 107% | [2] 104% | [3] 109% | [4] 102% | [5] 103% | [6] 103% | [7] 100% | [8] 97.9% | [9] 89.2% | [10] 107% | [11] 96.7% | [12] 86.6% | [13] 85.2% | [14] 90.7% | [15] 92.4% | [16] 86.7% | [17] 103% | [18] 95.2% | [19] 97.7% | [20] 95.3%

CC(c1ccccc1)N1C(=O)CSC1=S (stereo not given)
active: [2] 5.61% | [5] -25% | [8] -59.7% | [11] 9.14% | [12] 1.08%
inactive: [1] 26.9% | [3] 79.3% | [4] 29.9% | [6] 24.9% | [7] 101% | [9] 55.3% | [10] 28.7% | [13] 19.9% | [14] 104% | [15] 17.3% | [16] 45.2% | [17] 34.8% | [18] 34.5% | [19] 16.1% | [20] 46.9%

Cc1ccc(S(=O)(=O)NC(=O)NCCSSCCNC(=O)NS(=O)(=O)c2ccc(C)cc2)cc1
inactive: [1] 110% | [2] 103% | [3] 97.3% | [4] 116% | [5] 102% | [6] 102% | [7] 95.3% | [8] 87.5% | [9] 89.1% | [10] 111% | [11] 96.7% | [12] 108% | [13] 85.5% | [14] 99.4% | [15] 98.6% | [16] 96.6% | [17] 97.8% | [18] 101% | [19] 98.2% | [20] 109%

CCNC(=O)OCCc1c2ccccc2nc2ccccc12
inactive: [1] 122% | [2] 88.2% | [3] 126% | [4] 119% | [5] 97.4% | [6] 109% | [7] 127% | [8] 109% | [9] 112% | [10] 120% | [11] 104% | [12] 103% | [13] 81.3% | [14] 111% | [15] 97% | [16] 43.9% | [17] 104% | [18] 99.1% | [19] 88.4% | [20] 97.7%

CCOC(OCC)C(=O)c1ccccc1
inactive: [1] 106% | [2] 109% | [3] 93.8% | [4] 111% | [5] 109% | [6] 99.2% | [7] 113% | [8] 88.2% | [9] 85.9% | [10] 101% | [11] 104% | [12] 92.7% | [13] 94.1% | [14] 103% | [15] 95% | [16] 85% | [17] 96.1% | [18] 111% | [19] 95.4% | [20] 104%
